Source: PubChem
VHR inh abs = VHR1 phosphatase inhibitors, primary screen, biochemical, absorbance, uHTS | Dual specificity protein phosphatase 3 (Homo sapiens), P51452 | recombinant VHR phosphatase, pNPP absorbance | inhibition, % at 13.3 µM | hit rate 0.52% among 290,000 | AID 1654, 2009; in the data active means inhibition above about 50%
Target sequence (P51452 whole entry, looked up): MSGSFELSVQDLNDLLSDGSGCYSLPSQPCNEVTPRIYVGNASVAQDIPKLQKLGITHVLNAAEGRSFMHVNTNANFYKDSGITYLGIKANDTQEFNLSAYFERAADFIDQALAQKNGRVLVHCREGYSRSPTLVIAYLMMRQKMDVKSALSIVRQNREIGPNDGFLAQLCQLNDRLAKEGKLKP
PrPC surface inh = inhibitors of human cell surface prion protein PrPC, primary screen, cell-based, TR-FRET. inhibition, % at 13.8 µM. hit rate 0.43% among 370,000. TR-FRET read-out. Major prion protein (Homo sapiens), P04156; in the data active means inhibition above about 24%; further: 0% = median of the test wells and 100% = reference compound wells
BJeLR viability = MLPCN primary cell-based screen for lethality selective to Ras in HRASV12 cells | BJeLR (HRASV12) viability, CellTiter-Glo ATP luminescence, 48 h | inhibition, % (concentration not given with the values) | hit rate 0.17% among 300,000 | AID 1554, 2009; in the data active means inhibition above about 50%
ugtP null kill = growth inhibition of ugtP-null S. aureus, primary screen, RN4220 ugtP deletion, OD600; 16 h; growth inhibition, % (test concentration not listed); hit rate 0.54% among 330,000; AID 1259309, 2017; in the data active means growth inhibition above about 68%;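 further: plate controls were untreated wells for no effect and antibiotic for full effect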
3CLpro inhibitor = SARS-CoV 3CLpro protease inhibitors, primary screen, biochemical, quenched FRET; recombinant SARS-CoV 3CLpro, quenched FRET peptide cleavage; AID 1706, 2009; hit rate 0.14% among 290,000; Replicase polyprotein 1ab (Severe acute respiratory syndrome coronavirus), P0C6X7; inhibition, % at 6 µM; in the data active means inhibition above about 12%
RN4220 kill = growth inhibition of S. aureus RN4220, primary screen, OD600. 16 h. inhibition, % (concentration not given with the values). hit rate 0.33% among 330,000; in the data active means inhibition above about 85%;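 further: plate controls were untreated cells for no effect and reference antibiotic for full effect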
The depositor's hits bear a star; · = no result given. In the library only some 1.4% were active in any assay of this set; here they are far more common.

SMILES	VHR inh abs	PrPC surface inh	BJeLR viability	ugtP null kill	3CLpro inhibitor	RN4220 kill
CCC(CC)NC(=O)COC(=O)CCC(=O)c1cccs1	52*	1	-2	1	-1	6
Cc1ccc(Oc2nc3ccccc3n3cccc23)cc1	17	-6	0	96*	2	-10
CCOc1cc(C(=O)NCCN2C(=O)S/C(=C\c3cccnc3)C2=O)cc(OCC)c1OCC	53*	8	-9	·	2	·
CCCCCc1c(C)nc(N2CCc3ccccc3C2)[nH]c1=O	13	8	-10	-1	3	3
O=C(C1CC(c2ccc(F)cc2)=NO1)N1CCc2ccccc2C1 (centres undefined)	29	-1	-9	5	-2	2
Cc1cc(C)nc(SC2=CS(=O)(=O)c3ccccc32)n1	6	-3	-19	-2	-1	6
CSc1nc2ccccc2n1CC(=O)Nc1ccccc1	27	4	6	-3	-6	2
O=C1NN(c2cccc(Br)c2)C(=O)/C1=C\c1ccc(O)cc1	53*	7	-3	·	1	·
O=c1c2ccccc2nc(/C=C/c2ccccc2F)n1-c1ccccc1O	38	4	-2	99*	0	98*
COc1ccc(/C=C/c2nnc(NC(=O)CSc3ccc(C)cc3)s2)cc1	-4	6	-3	-4	5	1
COC(=O)c1[nH]c(C)c(C(O)=C2C(=O)C(=O)N(CCN(C)C)C2c2cc(OC)ccc2OC)c1C (centres undefined)	·	·	·	-3	·	4
CC(=O)N1c2ccc(S(=O)(=O)N3CCCC3)cc2CC1C(=O)NCc1ccccc1F (centres undefined)	56*	-2	-2	-3	-5	-4
Cc1nc(S(=O)(=O)c2ccc(Cl)cc2)c(N(C)C)o1	53*	0	-3	0	-8	2
COC(=O)c1[nH]c2ccccc2c1CN1CCOCC1	56*	6	-5	14	-1	4
CC1(C)OC2CO[C@@]3(COS(N)(=O)=O)OC(C)(C)OC3C2O1 (some centres undefined)	·	·	·	-3	·	2
Cn1c(=O)[nH]c(=O)c2c1nc(SCC(N)=O)n2Cc1cccc(Br)c1	52*	-3	6	8	2	0
O=C(c1ccc(Cl)cc1)N1CCc2ccccc21	56*	3	9	12	-3	4
Cc1c(CC(=O)O)c(=O)oc2c(C)c3occ(-c4ccc(Br)cc4)c3cc12	24	4	4	·	-1	·
Cc1ccccc1NC(=O)CCC(=O)NN=Cc1cc([N+](=O)[O-])ccc1O	·	·	·	85*	·	95*
COc1ccc(/C=N/NC(=O)c2[nH]c3ccc(Br)cc3c2-c2ccccc2)cc1	-4	7	55*	·	1	·
COc1ccc2c(c1)[nH]c1c(N3CCN(Cc4ccc5c(c4)OCO5)CC3)ncnc12	14	6	20	17	0	11
CCOC(=O)COc1ccc2ccccc2c1/C=C/[N+](=O)[O-]	-6	0	16	87*	3	81
COc1ccc(-c2cc3nc(C)n(N)c(=O)c3s2)cc1	6	1	99*	2	-1	3
Cc1ccc(-c2ccc(=O)n(Cc3cc(C)ccc3C)n2)cc1	-24	3	-6	4	8	1
CC(Sc1cccc2cccc(C(=O)O)c12)C(=O)O (centres undefined)	5	-4	3	2	3	2
SMILES	VHR inh abs	PrPC surface inh	BJeLR viability	ugtP null kill	3CLpro inhibitor	RN4220 kill
OCC1(CCc2ccccc2)CCN(C/C=C/c2ccccc2)CC1	56*	0	-7	-3	-6	-6
CCC(C)C(NC(=O)OC(C)(C)C)c1cn(C(Cc2cc3ccccc3[nH]2)C(=O)N2CCN(C(=O)OC(C)(C)C)CC2)nn1 (centres undefined)	·	·	·	3	·	1
O=C1NN(c2cccc(Br)c2)C(=O)/C1=C/c1ccc(-c2cc([N+](=O)[O-])ccc2O)o1	91*	·	-13	12	2	2
CN1C(=O)N(C)C(=O)C2(Cc3cc(N)ccc3N3CCN(c4ccccc4F)CC32)C1=O (centres undefined)	15	0	0	·	2	·
CC(C(=O)Nc1ccc2ccccc2c1)C1C[C@]1(C)C(NS(=O)(=O)c1ccccc1)c1ccccc1 (some centres undefined)	·	·	·	16	·	5
Nc1nc(NCc2ccco2)nc(N2CCCCCC2)c1[N+](=O)[O-]	-4	11	12	98*	11	95*
CCC=CC(=O)N1CC2(CC(c3cccc(NC(=O)CC(c4ccccc4)c4ccccc4)c3)=NO2)CC1C(N)=O (centres undefined)	·	·	·	4	·	6
Cc1ccc(S(=O)(=O)Nc2cc(-c3ccccc3)nn2C)cc1	28	2	-6	0	0	5
CC(N=Cc1cc([N+](=O)[O-])ccc1O)c1ccccc1 (centres undefined)	-21	-5	-11	67	-3	85*
COc1ccc(C(C(=O)NC2CCCC2)N(C(=O)c2ccoc2C)c2ccc(C)cc2)cc1 (centres undefined)	5	3	6	-8	8	-4
COc1ccc(N(CC(=O)NC2CCCC2)C(=O)CCC(=O)Nc2nc(C)cs2)cc1OC	53*	9	0	-3	-1	1
COC(=O)[C@@]12CCCN1C(c1ccc(-c3ccc(OC)cc3)c(OC)c1)C1C(=O)N(C)C(=O)C12 (some centres undefined)	·	·	·	14	·	6
CCOc1cc(/C=C2\SC(=S)N(NS(=O)(=O)c3ccc(C)cc3)C2=O)ccc1O	·	-23	-6	73	·	85*
COc1cc2c(oc(=O)c3cc(C)cc(OC)c32)c2c(C3OC(C)C(O)C(C)(O)C3O)ccc(O)c12 (centres undefined)	·	12	·	·	·	·
COC(=O)CN1C(=O)C2C(c3ccc(C)o3)N3C(=O)CN(CCO)C(=O)[C@@]3(Cc3ccccc3)C2C1=O (some centres undefined)	·	·	·	6	·	8
c1ccc(CNc2nc(NCc3cccs3)nc3ccsc23)cc1	·	19	·	·	·	·
CCOc1ccccc1C1C(C#N)=C(N)SC(N)=C1C#N	30	47*	-5	-7	1	1
COc1cccc(NC(=O)c2cc(Cl)nnc2Cl)c1	15	-8	-8	-3	7	-3
CCOc1ccc(N2CC(O)=C(c3nc4ccccc4c(=O)[nH]3)C2=N)cc1	56*	4	8	4	-2	3
CCCC(C)NC(=O)c1sc2nc3n(c(=O)c2c1C)CCC3 (centres undefined)	54*	-7	1	8	4	8
CC1CN(C(C)CO)C(=O)c2cccc(NS(=O)(=O)c3cccs3)c2OC1CN(C)CC1CCCCC1 (centres undefined)	·	·	·	-8	·	0
O=C1/C(=C/c2ccc(N3CCCC3)cc2)NC(=S)N1C1CC1	52*	-18	-12	-18	-3	-1
CC1CCN(S(=O)(=O)c2ccc(NC(=S)NC(=O)c3ccc(Cl)cc3)cc2)CC1	25	3	10	71	2	-7
Cc1ccc(N2C(=O)C(=Cc3ccco3)SC2=S)cc1	·	·	·	-1	·	6
CCN(CC)S(=O)(=O)c1ccc(NC(=O)Nc2cccc(C(F)(F)F)c2)cc1	20	43*	2	2	7	21
COc1ccc(-n2nnnc2S(=O)(=O)Cc2ccc(C(=O)O)cc2)cc1	-1	2	10	95*	-1	38
